# From article PMC7862700, “An all-to-all approach to the identification of sequence-specific readers for epigenetic DNA modifications on cytosine”
# How the values were obtained:
# Experiment in all cases: DAPPL (digital affinity profiling via proximity ligation, sequencing); 10 mM Tris-HCl pH 7.5, 50 mM NaCl, 1 mM DTT, 4% glycerol, room temperature, 30 min; GST-TFs on glutathione beads, 16-mer random dsDNA library, 0.1% formaldehyde crosslink after washing; high values mean tight binding
# [1] = biological target: T1, FLI1 (Homo sapiens, UniProt Q01543 1-452); details: protein: recombinant; tags: N-terminal GST; dsDNA, one strand shown
# T1 sequence: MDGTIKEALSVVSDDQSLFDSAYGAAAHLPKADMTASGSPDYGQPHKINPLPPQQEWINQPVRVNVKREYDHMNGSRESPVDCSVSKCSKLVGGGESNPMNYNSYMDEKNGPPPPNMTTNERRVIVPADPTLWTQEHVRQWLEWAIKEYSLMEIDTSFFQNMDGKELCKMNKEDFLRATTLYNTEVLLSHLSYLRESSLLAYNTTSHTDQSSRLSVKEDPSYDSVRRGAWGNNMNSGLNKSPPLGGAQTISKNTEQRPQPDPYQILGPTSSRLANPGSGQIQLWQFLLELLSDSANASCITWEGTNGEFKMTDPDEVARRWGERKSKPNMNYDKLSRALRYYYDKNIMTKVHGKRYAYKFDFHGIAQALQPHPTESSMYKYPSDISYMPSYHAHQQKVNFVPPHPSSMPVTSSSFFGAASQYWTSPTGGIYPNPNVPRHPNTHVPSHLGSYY
# Outline: (§1)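 GST fusions of human transcription factors were expressed in yeast and captured with glutathione beads. Once given DNA barcodes and pooled alongside a tag-only sample, they were incubated for 30 min at room temperature with 200 nmole of a random double-stranded 16-mer DNA library in Tris/NaCl/DTT/glycerol buffer, then washed, crosslinked (0.1% formaldehyde), proximity-ligated, PCR-amplified and sequenced on an Illumina NextSeq500. The binding signal of each hexamer is its read frequency for a factor divided by its frequency for the tag-only sample.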
# [2] = biological target: T2, ELK1 (Homo sapiens, UniProt P19419 1-428); details: protein: recombinant; tags: N-terminal GST; dsDNA, one strand shown
# T2 sequence: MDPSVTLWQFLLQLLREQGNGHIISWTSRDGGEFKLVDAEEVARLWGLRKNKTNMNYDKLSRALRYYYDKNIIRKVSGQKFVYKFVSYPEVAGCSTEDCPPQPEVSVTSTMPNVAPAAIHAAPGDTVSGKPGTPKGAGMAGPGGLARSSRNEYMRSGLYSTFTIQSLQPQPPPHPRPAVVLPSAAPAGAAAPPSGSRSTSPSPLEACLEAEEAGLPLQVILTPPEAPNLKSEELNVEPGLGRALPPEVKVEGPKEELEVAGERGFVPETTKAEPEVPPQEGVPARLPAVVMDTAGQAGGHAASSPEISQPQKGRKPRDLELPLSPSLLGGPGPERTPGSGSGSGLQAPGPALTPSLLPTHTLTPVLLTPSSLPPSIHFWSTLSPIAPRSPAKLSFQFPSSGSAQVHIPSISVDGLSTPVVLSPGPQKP
# Outline: as §1
# [3] = biological target: T3, GABPA (Homo sapiens, UniProt Q06546 1-454); details: protein: recombinant; tags: N-terminal GST; dsDNA, one strand shown
# T3 sequence: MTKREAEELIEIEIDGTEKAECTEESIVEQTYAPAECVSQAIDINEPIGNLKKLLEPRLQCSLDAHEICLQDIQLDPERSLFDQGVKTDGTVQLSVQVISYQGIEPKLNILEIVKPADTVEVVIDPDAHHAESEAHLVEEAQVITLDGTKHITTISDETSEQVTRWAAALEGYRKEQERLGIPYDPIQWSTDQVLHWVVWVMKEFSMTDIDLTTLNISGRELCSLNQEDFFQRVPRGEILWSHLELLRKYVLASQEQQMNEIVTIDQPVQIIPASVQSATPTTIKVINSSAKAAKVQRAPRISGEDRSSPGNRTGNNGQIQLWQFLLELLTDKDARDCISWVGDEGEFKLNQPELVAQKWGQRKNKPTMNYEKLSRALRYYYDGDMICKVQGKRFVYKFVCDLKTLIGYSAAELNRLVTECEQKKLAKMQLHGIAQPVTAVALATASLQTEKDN
# Outline: as §1
# [4] = biological target: T4, ERG (Homo sapiens, UniProt P11308 1-479); details: protein: recombinant; tags: N-terminal GST; dsDNA, one strand shown
# T4 sequence: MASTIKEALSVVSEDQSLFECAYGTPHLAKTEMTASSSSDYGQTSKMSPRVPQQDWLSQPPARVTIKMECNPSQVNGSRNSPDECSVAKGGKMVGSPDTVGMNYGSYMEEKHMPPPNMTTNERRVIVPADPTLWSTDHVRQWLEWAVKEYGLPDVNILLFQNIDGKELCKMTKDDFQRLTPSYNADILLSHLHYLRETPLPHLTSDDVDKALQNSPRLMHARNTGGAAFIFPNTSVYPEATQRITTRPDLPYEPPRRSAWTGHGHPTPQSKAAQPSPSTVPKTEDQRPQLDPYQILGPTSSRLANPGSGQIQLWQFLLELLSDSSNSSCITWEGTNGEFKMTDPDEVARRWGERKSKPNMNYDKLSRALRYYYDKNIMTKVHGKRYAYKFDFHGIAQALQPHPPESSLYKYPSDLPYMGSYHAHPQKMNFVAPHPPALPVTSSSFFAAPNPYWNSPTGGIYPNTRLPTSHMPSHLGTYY
# Outline: as §1
# [5] = biological target: ELF1 (Homo sapiens, UniProt P32519 1-619); details: protein: recombinant; tags: N-terminal GST; dsDNA, one strand shown
# Outline: as §1
# [6] = biological target: T5, EHF (Homo sapiens, UniProt Q9NZC4 1-300); details: protein: recombinant; tags: N-terminal GST; dsDNA, one strand shown
# T5 sequence: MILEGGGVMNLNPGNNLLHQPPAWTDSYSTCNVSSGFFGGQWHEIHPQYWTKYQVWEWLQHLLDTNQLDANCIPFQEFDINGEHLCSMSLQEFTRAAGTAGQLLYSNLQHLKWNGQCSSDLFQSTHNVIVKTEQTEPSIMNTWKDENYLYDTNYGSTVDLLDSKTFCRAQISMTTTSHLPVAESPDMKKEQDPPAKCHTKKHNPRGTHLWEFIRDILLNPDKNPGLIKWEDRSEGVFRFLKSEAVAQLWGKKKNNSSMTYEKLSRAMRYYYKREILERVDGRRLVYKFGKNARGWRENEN
# Outline: as §1
# [7] = biological target: SPI1 (Homo sapiens, UniProt P17947 1-270); details: protein: recombinant; tags: N-terminal GST; dsDNA, one strand shown
# Outline: as §1
# [8] = biological target: SPIB (Homo sapiens, UniProt Q01892 1-262); details: protein: recombinant; tags: N-terminal GST; dsDNA, one strand shown
# Outline: as §1
# [9] = biological target: T6, ELK3 (Homo sapiens, UniProt P41970 1-407); details: protein: recombinant; tags: N-terminal GST; dsDNA, one strand shown
# T6 sequence: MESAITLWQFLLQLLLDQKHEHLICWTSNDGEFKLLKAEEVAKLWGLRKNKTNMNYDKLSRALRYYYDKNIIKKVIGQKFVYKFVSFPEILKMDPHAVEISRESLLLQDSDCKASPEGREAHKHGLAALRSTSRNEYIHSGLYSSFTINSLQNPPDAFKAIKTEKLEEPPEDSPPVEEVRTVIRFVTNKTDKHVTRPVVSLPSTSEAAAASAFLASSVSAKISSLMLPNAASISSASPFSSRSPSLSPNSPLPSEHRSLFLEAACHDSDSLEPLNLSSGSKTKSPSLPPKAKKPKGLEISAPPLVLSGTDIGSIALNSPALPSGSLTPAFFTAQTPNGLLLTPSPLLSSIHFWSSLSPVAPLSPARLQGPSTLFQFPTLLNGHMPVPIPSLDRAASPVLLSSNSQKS
# Outline: as §1
# [10] = biological target: T7, FEV (Homo sapiens, UniProt Q99581 1-238); details: protein: recombinant; tags: N-terminal GST; dsDNA, one strand shown
# T7 sequence: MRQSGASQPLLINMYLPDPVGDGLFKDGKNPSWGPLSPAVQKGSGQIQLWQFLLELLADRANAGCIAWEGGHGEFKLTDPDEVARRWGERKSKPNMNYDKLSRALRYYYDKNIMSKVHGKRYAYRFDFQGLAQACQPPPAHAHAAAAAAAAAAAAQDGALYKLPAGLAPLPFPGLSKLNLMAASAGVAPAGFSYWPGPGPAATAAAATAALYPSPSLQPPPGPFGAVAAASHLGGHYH
# Outline: as §1
# [11] = biological target: ETV5 (Homo sapiens, UniProt P41161 1-510); details: protein: recombinant; tags: N-terminal GST; dsDNA, one strand shown
# Outline: as §1
# [12] = biological target: HSF1 (Homo sapiens, UniProt Q00613 1-529); details: protein: recombinant; tags: N-terminal GST; chain copies: 3; dsDNA, one strand shown
# Outline: as §1
# [13] = biological target: T8, SPIC (Homo sapiens, UniProt Q8N5J4 1-248); details: protein: recombinant; tags: N-terminal GST; dsDNA, one strand shown
# T8 sequence: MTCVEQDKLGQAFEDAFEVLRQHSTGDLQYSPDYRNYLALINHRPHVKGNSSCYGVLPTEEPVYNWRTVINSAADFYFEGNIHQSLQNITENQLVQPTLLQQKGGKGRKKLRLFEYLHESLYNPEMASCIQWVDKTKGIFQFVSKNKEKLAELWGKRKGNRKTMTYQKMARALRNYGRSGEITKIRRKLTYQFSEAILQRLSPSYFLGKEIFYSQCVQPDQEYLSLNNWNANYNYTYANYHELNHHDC
# Outline: as §1
# [14] = biological target: ELF4 (Homo sapiens, UniProt Q99607 1-663); details: protein: recombinant; tags: N-terminal GST; dsDNA, one strand shown
# Outline: as §1
# [15] = biological target: T9, ELK4 (Homo sapiens, UniProt P28324-2 1-405); details: protein: recombinant; tags: N-terminal GST; dsDNA, one strand shown
# T9 sequence: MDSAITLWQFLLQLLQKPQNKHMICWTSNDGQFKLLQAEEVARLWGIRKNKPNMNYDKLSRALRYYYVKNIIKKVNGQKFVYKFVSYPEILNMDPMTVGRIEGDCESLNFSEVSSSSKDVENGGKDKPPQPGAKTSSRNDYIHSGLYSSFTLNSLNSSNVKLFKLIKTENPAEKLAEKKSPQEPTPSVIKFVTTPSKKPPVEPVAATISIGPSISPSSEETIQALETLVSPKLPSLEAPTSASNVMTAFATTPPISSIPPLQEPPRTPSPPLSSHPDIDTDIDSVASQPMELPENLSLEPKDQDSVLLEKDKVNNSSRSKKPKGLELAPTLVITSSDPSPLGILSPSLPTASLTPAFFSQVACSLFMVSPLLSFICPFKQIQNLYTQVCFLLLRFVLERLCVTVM
# Outline: as §1
# [16] = biological target: T10, ETV2 (Homo sapiens, UniProt O00321 1-342); details: protein: recombinant; tags: N-terminal GST; dsDNA, one strand shown
# T10 sequence: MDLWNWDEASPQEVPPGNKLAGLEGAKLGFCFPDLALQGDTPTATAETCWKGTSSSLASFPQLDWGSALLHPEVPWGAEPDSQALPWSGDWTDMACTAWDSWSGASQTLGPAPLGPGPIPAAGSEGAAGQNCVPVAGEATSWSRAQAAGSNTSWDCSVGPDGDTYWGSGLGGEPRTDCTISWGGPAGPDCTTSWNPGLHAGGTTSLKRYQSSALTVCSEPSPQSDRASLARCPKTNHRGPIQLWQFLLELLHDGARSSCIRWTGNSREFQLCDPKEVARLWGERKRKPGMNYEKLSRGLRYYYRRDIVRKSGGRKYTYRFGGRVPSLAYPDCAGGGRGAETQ
# Outline: as §1
# [17] = biological target: T11, ELF3 (Homo sapiens, UniProt P78545 1-371); details: protein: recombinant; tags: N-terminal GST; dsDNA, one strand shown
# T11 sequence: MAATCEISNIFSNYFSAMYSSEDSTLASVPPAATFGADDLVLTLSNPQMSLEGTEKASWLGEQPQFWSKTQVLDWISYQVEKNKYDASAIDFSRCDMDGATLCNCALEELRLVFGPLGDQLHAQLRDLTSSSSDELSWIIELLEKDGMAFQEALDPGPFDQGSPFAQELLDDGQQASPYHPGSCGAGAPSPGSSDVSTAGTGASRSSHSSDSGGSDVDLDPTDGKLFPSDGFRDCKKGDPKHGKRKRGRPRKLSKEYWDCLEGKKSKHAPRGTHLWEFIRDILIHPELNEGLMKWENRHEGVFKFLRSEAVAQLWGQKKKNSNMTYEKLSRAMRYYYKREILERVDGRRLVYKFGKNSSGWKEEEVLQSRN
# Outline: as §1
# [18] = biological target: CRX (Homo sapiens, UniProt O43186 1-299); details: protein: recombinant; tags: N-terminal GST; dsDNA, one strand shown
# Outline: as §1
# [19] = biological target: ETV1 (Homo sapiens, UniProt P50549 1-477); details: protein: recombinant; tags: N-terminal GST; dsDNA, one strand shown
# Outline: as §1
# Chain of ELF1 (P32519 whole entry): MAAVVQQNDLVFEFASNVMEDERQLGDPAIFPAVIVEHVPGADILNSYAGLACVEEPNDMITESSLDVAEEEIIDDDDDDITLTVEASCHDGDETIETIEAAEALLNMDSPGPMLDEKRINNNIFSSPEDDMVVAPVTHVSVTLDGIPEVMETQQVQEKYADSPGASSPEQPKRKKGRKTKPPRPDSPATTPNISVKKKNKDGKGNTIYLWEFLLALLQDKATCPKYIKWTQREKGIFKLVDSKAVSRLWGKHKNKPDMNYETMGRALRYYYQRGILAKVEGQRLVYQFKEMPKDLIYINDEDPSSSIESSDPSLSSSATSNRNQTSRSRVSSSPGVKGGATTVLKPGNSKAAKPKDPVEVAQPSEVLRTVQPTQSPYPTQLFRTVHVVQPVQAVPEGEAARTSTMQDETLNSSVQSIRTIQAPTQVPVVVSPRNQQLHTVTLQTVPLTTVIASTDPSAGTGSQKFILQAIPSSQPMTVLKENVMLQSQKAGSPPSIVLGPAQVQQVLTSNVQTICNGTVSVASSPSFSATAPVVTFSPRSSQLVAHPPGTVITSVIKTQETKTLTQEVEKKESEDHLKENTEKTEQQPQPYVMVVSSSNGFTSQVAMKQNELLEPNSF
# Chain of ETV5 (P41161 whole entry): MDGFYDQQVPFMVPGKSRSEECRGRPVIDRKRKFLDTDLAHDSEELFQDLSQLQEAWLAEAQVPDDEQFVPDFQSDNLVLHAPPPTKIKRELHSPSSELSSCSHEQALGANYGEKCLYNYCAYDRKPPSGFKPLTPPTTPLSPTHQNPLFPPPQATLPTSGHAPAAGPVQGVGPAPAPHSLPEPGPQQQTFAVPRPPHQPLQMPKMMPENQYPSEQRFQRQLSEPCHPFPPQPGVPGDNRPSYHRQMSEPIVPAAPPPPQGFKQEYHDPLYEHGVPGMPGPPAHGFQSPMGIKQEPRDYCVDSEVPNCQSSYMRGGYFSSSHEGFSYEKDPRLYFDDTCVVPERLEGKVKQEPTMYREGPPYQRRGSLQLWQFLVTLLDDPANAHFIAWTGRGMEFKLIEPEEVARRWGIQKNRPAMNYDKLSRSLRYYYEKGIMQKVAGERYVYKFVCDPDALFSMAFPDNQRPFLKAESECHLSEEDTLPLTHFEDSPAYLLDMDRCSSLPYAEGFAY
# Chain of ELF4 (Q99607 whole entry): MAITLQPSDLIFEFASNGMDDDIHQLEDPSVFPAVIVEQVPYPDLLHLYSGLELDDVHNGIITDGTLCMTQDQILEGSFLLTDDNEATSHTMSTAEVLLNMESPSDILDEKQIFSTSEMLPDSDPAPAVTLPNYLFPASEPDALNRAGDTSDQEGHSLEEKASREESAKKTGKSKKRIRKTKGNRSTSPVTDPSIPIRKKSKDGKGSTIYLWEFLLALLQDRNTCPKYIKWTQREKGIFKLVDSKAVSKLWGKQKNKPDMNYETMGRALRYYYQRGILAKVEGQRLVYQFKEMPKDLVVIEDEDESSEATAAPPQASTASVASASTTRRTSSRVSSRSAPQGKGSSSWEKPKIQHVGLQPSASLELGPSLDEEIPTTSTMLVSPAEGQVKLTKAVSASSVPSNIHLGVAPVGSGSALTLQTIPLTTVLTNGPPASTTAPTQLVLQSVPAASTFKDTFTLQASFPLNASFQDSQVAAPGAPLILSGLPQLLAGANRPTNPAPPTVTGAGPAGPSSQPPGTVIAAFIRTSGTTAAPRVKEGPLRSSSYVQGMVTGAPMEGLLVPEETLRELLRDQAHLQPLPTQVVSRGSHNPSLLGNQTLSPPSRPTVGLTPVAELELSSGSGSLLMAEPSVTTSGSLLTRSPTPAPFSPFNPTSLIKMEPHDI
# Chain of SPIB (Q01892 whole entry): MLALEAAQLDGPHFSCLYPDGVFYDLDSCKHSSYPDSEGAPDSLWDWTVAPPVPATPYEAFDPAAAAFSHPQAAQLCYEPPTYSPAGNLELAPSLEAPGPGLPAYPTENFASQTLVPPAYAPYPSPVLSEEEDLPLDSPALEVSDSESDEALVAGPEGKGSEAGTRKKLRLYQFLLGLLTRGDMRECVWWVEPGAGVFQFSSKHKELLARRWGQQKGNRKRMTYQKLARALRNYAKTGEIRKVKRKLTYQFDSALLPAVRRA
# Chain of HSF1 (Q00613 whole entry): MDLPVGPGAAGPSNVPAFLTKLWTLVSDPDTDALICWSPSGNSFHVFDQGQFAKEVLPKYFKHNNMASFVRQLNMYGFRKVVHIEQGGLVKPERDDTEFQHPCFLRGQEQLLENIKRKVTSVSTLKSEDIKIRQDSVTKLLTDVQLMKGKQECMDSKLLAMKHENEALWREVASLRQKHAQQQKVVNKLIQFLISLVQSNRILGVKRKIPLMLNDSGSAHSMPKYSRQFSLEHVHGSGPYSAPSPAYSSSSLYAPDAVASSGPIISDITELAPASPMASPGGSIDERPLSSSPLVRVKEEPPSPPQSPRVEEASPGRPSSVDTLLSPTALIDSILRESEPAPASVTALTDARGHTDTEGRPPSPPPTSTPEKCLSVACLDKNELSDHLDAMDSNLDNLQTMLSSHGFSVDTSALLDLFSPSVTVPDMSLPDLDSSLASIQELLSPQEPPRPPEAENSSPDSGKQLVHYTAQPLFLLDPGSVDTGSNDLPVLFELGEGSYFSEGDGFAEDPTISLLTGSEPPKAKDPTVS
# Chain of ETV1 (P50549 whole entry): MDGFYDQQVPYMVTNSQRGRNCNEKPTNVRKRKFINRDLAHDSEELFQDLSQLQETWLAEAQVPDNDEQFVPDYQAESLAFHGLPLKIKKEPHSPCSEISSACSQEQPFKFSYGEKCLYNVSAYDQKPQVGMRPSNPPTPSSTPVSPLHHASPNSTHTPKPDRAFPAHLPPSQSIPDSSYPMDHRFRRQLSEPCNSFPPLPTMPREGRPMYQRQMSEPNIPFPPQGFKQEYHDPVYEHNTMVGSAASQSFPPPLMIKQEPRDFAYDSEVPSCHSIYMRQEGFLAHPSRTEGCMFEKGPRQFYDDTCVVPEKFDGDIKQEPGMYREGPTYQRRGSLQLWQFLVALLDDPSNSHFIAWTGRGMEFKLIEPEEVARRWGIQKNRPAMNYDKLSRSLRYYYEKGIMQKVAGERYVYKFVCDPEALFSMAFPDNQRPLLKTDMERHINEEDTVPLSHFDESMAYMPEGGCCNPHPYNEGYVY
# Chain of CRX (O43186 whole entry): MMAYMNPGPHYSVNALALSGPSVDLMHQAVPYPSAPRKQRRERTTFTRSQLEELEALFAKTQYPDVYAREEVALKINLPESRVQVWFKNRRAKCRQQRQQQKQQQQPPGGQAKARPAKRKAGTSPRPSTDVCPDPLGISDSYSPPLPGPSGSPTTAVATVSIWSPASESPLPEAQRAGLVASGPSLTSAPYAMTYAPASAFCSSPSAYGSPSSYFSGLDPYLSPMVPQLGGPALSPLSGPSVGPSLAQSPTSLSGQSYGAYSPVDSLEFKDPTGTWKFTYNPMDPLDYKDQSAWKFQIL
sequence,measurement,setting,value
ACCTCC,binding signal,[1],"1.38 fold enrichment (6-mer frequency, TF over GST control)"
same,binding signal,[2],"1.42 fold enrichment (6-mer frequency, TF over GST control)"
same,binding signal,[3],"1.43 fold enrichment (6-mer frequency, TF over GST control)"
same,binding signal,[4],"1.36 fold enrichment (6-mer frequency, TF over GST control)"
same,binding signal,[5],"1.44 fold enrichment (6-mer frequency, TF over GST control)"
same,binding signal,[6],"1.31 fold enrichment (6-mer frequency, TF over GST control)"
same,binding signal,[7],"1.31 fold enrichment (6-mer frequency, TF over GST control)"
same,binding signal,[8],"1.4 fold enrichment (6-mer frequency, TF over GST control)"
same,binding signal,[9],"1.46 fold enrichment (6-mer frequency, TF over GST control)"
same,binding signal,[10],"1.42 fold enrichment (6-mer frequency, TF over GST control)"
same,binding signal,[11],"1.43 fold enrichment (6-mer frequency, TF over GST control)"
same,binding signal,[12],"1.11 fold enrichment (6-mer frequency, TF over GST control)"
same,binding signal,[13],"1.45 fold enrichment (6-mer frequency, TF over GST control)"
same,binding signal,[14],"1.44 fold enrichment (6-mer frequency, TF over GST control)"
same,binding signal,[15],"1.45 fold enrichment (6-mer frequency, TF over GST control)"
same,binding signal,[16],"1.4 fold enrichment (6-mer frequency, TF over GST control)"
same,binding signal,[17],"1.14 fold enrichment (6-mer frequency, TF over GST control)"
same,binding signal,[18],"1.08 fold enrichment (6-mer frequency, TF over GST control)"
same,binding signal,[19],"1.4 fold enrichment (6-mer frequency, TF over GST control)"
